High-throughput results deposited in PubChem BioAssay by several laboratories.
HSP90 refold inh: HSP90 refolding inhibition in rabbit reticulocyte lysate; luciferase refolding luminescence, 3 h; inhibition, % at 5.6 µM; actives 0.91% (n = 290,000);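 active = inhibition above the screen-wide mean plus 3 SD, computed separately per campaign, cut at about 16% in these data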;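 also: 0% = DMSO wells and 100% = 60 µM geldanamycin wells; inhibitors lower the luminescence because luciferase stays unfolded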
TWEAK-Fn14 inh: TWEAK-Fn14 signaling inhibition; TWEAK-stimulated Fn14 reporter cells, luciferase luminescence, 8 h; inhibition, % at 10 µM; actives 2% (n = 360,000); AID 1159606; in the data active = inhibition above about 50%
HIF-2a inh: blocks HIF-2a reporter activity; 786-0 RCC cells HIF-2a reporter, luciferase luminescence, overnight; inhibition, % at 18.8 µM; actives 0.72% (n = 360,000);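 active = inhibition of the luminescence signal of 40% or more relative to plate controls, in a single-dose primary screen at 18.75 µM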
TRAIL sens C8: caspase-8 TRAIL sensitization. inhibition (viability loss, TRAIL sensitization), % at 10 µM. actives 1% (n = 360,000). AID 624354. NB7+C8 cells + TRAIL, ATPlite viability luminescence;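 active = compounds causing at least 50% loss of cell viability in the single-dose screen, relative to plate controls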
aSyn UTR inh: MLPCN primary screen, SNCA 5' untranslated region. inhibition, % (tested at 7.5 µM). alpha-synuclein 5'UTR reporter, inhibitor activity. actives 0.82% (n = 300,000); in the data active = inhibition above about 60%;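 also: H4 neuroglioblastoma cells stably carrying SNCA 5'UTR luciferase fusion; 0% = DMSO wells and 100% = positive control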
TROY signal inh: inhibitors of TROY-dependent NF-kB signaling; actives 0.98% (n = 360,000); inhibition, % at 10 µM; Q293 LMP1-TROYcd NF-kB luciferase reporter, 4 h;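 active = compounds whose plate-normalised and pattern-corrected inhibition of the luciferase reporter signal at the single screening dose is 50% or more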
Active calls of the source: *; / = not tested or not shown. Hits are enriched below; roughly 3.9% of the tested compounds scored in any of these assays.

SMILES	HSP90 refold inh	TWEAK-Fn14 inh	HIF-2a inh	TRAIL sens C8	aSyn UTR inh	TROY signal inh
N#Cc1ccsc1NC(=O)CSc1ncn[nH]1	-2	8	-58	-5	-43	-9
COc1ccc(OC)c(/C=C/C(=O)c2ccc3c(c2)OCCO3)c1	0	16	-72	65*	-156	-36
O=C(Nc1ccc2c(c1)OCO2)c1cc(C2CCCCN2S(=O)(=O)c2ccccc2)on1 (configuration not stated)	/	-6	-88	10	/	-27
O=C(Cc1ccsc1)OCC(=O)c1ccccc1	/	-2	3	-5	/	-60
CCCCCCCCN1C(=O)[C@H](CC(=O)NCc2ccc(OC)c(OC)c2)C[C@@]2(C(=O)OCC)CCCC=C12	/	26	-9	1	/	23
CC(=O)Nc1ccc(S(=O)(=O)N2c3ccccc3C(C)=CC2(C)C)cc1	1	9	34	19	121*	32
COC(=O)N1C(=O)[C@@](c2ccccc2)(C2CCCC2)N1C(=O)OC	3	71*	35	1	1	42
CCN(CC)c1ccc(/C=N/NC(=O)c2cccc(S(=O)(=O)Nc3ccccc3OC)c2)c(O)c1	6	-10	20	31	95*	-7
Cn1c(CC(O)c2nc3ccccc3n2C)nc2ccccc21 (configuration not stated)	/	-5	-56	-20	/	-5
COc1ccc(Cl)cc1S(=O)(=O)N(C)CC(=O)NCc1ccc2c(c1)OCO2	3	53*	1	-8	-4	0
COc1cc(/C=N/n2cnnc2)ccc1OC(=O)c1cccnc1	3	4	16	-3	16	42
CC(C)Oc1ccccc1C1CC(=O)Nc2cc3c(cc21)OCO3 (configuration not stated)	-1	18	30	-9	91*	33
CCOc1cccc(NC(=O)Cc2cccs2)c1	5	110*	-60	-6	-21	/
C=Cn1cc(CNC[C@H]2O[C@@H](n3ccc(N)nc3=O)[C@H](O)[C@@H]2O)c(C)n1	/	-11	-7	-11	/	3
COC(=O)C[C@H]1CC[C@H](NS(=O)(=O)c2cn(C)cn2)[C@@H](CO)O1	/	/	12	-6	/	/
Cc1ccc(CN2CC(C(=O)Nc3ncccc3C)CC2=O)cc1 (configuration not stated)	-1	5	13	-9	1	-15
Cc1nc2ccccc2nc1SCC(=O)c1ccccc1	4	60*	-44	14	16	43
Cc1cc2c(=O)n(Cc3ccco3)c(SCC(=O)c3ccc(Cl)s3)nc2s1	6	54*	-13	14	-5	11
O=C1[C@H]2[C@@H](/C=C/c3ccccc3)N3C(=O)CN(CCO)C(=O)[C@@]3(Cc3ccccc3)[C@H]2C(=O)N1c1ccccc1	4	5	13	-4	8	3
Cc1[nH]n(-c2ccccc2)c(=O)c1N=Nc1ccc(F)cc1	2	0	-160	-3	-81	-39
Cc1cc(C)cc(C(=O)NCC(=O)OCC(=O)NC2CC2)c1	/	7	14	-15	/	5
CNS(=O)(=O)c1cccc(C(=O)OCC(=O)Nc2ccc(N3CCCCC3)cc2)c1	3	-8	-55	-2	-31	2
COc1cc(NC(=O)CN2C(=O)CN(C)C2=O)c(C)cc1[N+](=O)[O-]	-3	-12	6	-14	-10	-3
O=C(Nc1nc2cc3c(cc2s1)OCO3)c1ccc(N2C(=O)CCC2=O)cc1	-2	-7	-22	3	-18	-4
Cc1ccc(N=C2SC(C(=O)Nc3ccc(OC(F)(F)F)cc3)C(N)=C2C(=O)Nc2c(C)cc(C)cc2C)cc1 (configuration not stated)	-2	64*	40	12	/	13
SMILES	HSP90 refold inh	TWEAK-Fn14 inh	HIF-2a inh	TRAIL sens C8	aSyn UTR inh	TROY signal inh
Cc1ccc(S(=O)(=O)N(C)C[C@@H]2OCc3cnnn3CCCC(=O)N([C@H](C)CO)C[C@H]2C)cc1	/	-2	10	-6	/	6
Cn1nc(C(F)(F)F)c2cc(C(=O)Nc3ccc(C(F)(F)F)cc3)sc21	-1	41	-20	7	-11	51*
C=CCn1c(C)cc(C(=O)COC(=O)c2n[nH]c(=O)c3ccccc23)c1C	/	39	-156	69*	/	30
COc1ccc2nc(N=Nc3ccc(O)c4ccccc34)sc2c1	3	38	4	55*	59	18
CCOC(=O)CSC1=NC(=O)/C(=C/c2ccc(OC)cc2)S1	-3	-8	74*	0	-26	-75
COc1ccc(CSc2nc3ccccc3[nH]2)cc1	10	35	-159	69*	-189	-14
CCOc1ncccc1C(=O)OCC(=O)NCc1ccccc1	/	4	4	-11	/	-6
COC(=O)c1ccc(C(=O)NC(=S)Nc2nc3c(s2)CC(C)CC3)cc1 (configuration not stated)	-1	109*	-89	-3	-11	93*
C[C@@H]1CN([C@H](C)CO)C(=O)CCCn2cc(nn2)CO[C@H]1CN(C)C(=O)Nc1cccc(F)c1	/	-7	4	-9	/	-7
Cc1ccccc1NC(=O)c1cc(C(=O)c2cc(Cl)ccc2O)cn(-c2ccccc2C)c1=O	-5	87*	-42	26	2	38
CCc1ccccc1NC(=O)COc1ccc2c(=O)c(Oc3cc(C)ccc3C)coc2c1	-1	5	8	9	26	56*
O=C(O)CCCC(=O)Nc1ccc(C(=O)NCc2cccnc2)cc1	-3	-6	2	5	14	5
O=C(/C=C/Nc1ccccc1F)c1ccc(Br)cc1	-4	45	-127	68*	-49	-7
Cc1ccc(/C(N)=N/OC(=O)C23CC4CC(CC(C4)C2)C3)cc1	0	8	-132	88*	-185	38
CN(C)C(=O)C#Cc1ccccc1	1	-6	3	-6	-30	-21
Cc1cccc(-c2nnc(-c3ccc4ccccc4c3)o2)c1	/	55*	-124	30	/	23
COC(=O)C[C@H]1CC[C@@H](NC(=O)C2CC2)[C@@H](CO)O1	/	/	3	-3	/	/
O=C(O)c1ccc2cc(-c3ccccc3)[nH]c2c1	/	98*	20	5	66*	40
Cc1[nH]c2ccccc2c1C1=NNC(=Nc2ccc(F)cc2)SC1	-2	55*	-32	3	-28	25
CCOc1ccc(S(=O)(=O)N2c3ccccc3CC2C)cc1 (configuration not stated)	0	-14	33	2	93*	18
O=C(CCN=C1NS(=O)(=O)c2ccccc21)OCc1nnc(-c2ccc([N+](=O)[O-])cc2)o1	/	-15	-13	2	/	-2
